This note sets out measurements from paper PMC7862700, “An all-to-all approach to the identification of sequence-specific readers for epigenetic DNA modifications on cytosine”.

Common to all, as to test: DAPPL (digital affinity profiling via proximity ligation, sequencing); 10 mM Tris-HCl pH 7.5, 50 mM NaCl, 1 mM DTT, 4% glycerol, room temperature, 30 min; GST-TFs on glutathione beads, 16-mer random dsDNA library, 0.1% formaldehyde crosslink after washing; high values mean tight binding
One test has as its target T1, FEV (Homo sapiens, UniProt Q99581 1-238).
T1 sequence: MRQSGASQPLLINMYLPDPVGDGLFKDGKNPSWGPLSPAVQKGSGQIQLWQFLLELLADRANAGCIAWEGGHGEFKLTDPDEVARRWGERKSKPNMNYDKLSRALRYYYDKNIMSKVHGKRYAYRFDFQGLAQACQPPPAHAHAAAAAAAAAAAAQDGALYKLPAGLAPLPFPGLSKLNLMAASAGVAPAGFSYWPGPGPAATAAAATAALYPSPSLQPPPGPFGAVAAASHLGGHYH
The following applies: protein: recombinant; tags: N-terminal GST; dsDNA, one strand shown. In short, it runs like this: (§1)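 Human transcription factors were made in yeast as GST fusions, captured on glutathione beads and barcoded with DNA. With a tag-only sample included, the pool was incubated with 200 nmole of a random double-stranded 16-mer DNA library in Tris/NaCl/DTT/glycerol buffer at room temperature for 30 min, then crosslinked with 0.1% formaldehyde after washing, ligated by proximity, amplified and sequenced. For binding signal, each hexamer's read frequency for a factor is divided by its frequency for the tag-only sample.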

A further test has as its target ETV5 (Homo sapiens, UniProt P41161 1-510). The following applies: protein: recombinant; tags: N-terminal GST; dsDNA, one strand shown. In short, it runs like this:
as §1

In another test the target is HSF1 (Homo sapiens, UniProt Q00613 1-529). The following applies: protein: recombinant; tags: N-terminal GST; chain copies: 3; dsDNA, one strand shown. In short, it runs like this:
as §1

In the next test the target is T2, SPIC (Homo sapiens, UniProt Q8N5J4 1-248).
T2 sequence: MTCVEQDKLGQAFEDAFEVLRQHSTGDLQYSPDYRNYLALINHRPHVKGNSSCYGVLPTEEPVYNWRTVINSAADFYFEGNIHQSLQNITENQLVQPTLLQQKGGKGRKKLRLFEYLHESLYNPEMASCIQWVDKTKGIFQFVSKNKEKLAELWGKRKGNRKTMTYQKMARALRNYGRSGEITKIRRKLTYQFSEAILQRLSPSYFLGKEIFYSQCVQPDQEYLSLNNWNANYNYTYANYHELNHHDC
The following applies: protein: recombinant; tags: N-terminal GST; dsDNA, one strand shown. The procedure, abridged:
as §1

In the next test the target is ELF4 (Homo sapiens, UniProt Q99607 1-663). The following applies: protein: recombinant; tags: N-terminal GST; dsDNA, one strand shown. The procedure, abridged: as §1
For a further test, the target named is T3, ELK4 (Homo sapiens, UniProt P28324-2 1-405).
T3 sequence: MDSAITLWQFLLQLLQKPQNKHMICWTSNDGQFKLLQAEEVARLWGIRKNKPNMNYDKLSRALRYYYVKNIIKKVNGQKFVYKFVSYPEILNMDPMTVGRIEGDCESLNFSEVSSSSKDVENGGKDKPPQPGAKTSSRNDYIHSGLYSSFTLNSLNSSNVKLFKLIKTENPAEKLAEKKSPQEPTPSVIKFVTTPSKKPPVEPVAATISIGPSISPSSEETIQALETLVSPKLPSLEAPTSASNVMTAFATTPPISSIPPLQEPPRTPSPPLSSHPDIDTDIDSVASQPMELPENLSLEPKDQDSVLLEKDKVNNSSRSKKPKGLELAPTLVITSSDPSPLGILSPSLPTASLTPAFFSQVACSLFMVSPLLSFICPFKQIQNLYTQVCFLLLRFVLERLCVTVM
The following applies: protein: recombinant; tags: N-terminal GST; dsDNA, one strand shown. In short, it runs like this:
as §1

The target of another test is T4, ETV2 (Homo sapiens, UniProt O00321 1-342).
T4 sequence: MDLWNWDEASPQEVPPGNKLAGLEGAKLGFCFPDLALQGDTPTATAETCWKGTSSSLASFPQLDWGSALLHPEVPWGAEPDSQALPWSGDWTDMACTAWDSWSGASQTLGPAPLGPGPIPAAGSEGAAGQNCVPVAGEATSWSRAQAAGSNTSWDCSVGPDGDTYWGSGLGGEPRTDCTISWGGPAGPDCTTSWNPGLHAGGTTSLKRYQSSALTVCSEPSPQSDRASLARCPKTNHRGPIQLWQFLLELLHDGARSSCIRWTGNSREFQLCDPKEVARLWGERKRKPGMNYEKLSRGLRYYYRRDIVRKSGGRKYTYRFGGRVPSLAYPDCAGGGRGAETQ
The following applies: protein: recombinant; tags: N-terminal GST; dsDNA, one strand shown. In short, it runs like this: as §1

Another test deals with T5, ELF3 (Homo sapiens, UniProt P78545 1-371).
T5 sequence: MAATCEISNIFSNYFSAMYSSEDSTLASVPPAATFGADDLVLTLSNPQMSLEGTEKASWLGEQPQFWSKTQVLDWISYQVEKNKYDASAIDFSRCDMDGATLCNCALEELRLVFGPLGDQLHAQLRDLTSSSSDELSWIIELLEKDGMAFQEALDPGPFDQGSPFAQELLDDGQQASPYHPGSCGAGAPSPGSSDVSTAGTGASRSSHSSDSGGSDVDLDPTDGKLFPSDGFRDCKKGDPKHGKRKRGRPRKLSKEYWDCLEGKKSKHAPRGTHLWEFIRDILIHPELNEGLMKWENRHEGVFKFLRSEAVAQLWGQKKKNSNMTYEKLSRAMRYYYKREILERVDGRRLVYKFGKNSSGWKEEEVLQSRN
The following applies: protein: recombinant; tags: N-terminal GST; dsDNA, one strand shown. In short, it runs like this:
as §1

The target in a further test is CRX (Homo sapiens, UniProt O43186 1-299). The following applies: protein: recombinant; tags: N-terminal GST; dsDNA, one strand shown. The procedure, abridged:
as §1

For the next test, the target named is ETV1 (Homo sapiens, UniProt P50549 1-477). The following applies: protein: recombinant; tags: N-terminal GST; dsDNA, one strand shown. In short, it runs like this: as §1
For another test, the target named is T6, ERF (Homo sapiens, UniProt P50548 1-548).
T6 sequence: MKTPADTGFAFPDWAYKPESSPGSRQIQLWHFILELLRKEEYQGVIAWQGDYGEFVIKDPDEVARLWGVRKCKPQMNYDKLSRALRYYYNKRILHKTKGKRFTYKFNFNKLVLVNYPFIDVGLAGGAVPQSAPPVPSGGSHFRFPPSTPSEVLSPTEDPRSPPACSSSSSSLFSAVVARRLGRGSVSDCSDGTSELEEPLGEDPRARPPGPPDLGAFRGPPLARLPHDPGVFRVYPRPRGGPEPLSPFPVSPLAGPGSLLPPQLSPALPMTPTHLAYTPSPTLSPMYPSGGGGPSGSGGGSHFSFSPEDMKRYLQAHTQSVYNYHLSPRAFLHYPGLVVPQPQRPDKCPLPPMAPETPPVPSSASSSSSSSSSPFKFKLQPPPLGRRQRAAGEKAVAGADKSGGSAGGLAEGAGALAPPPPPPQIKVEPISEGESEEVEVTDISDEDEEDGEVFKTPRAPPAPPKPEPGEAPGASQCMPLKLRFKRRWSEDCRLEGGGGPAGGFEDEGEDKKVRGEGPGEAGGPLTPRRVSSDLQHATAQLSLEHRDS
The following applies: protein: recombinant; tags: N-terminal GST; dsDNA, one strand shown. In short, it runs like this: as §1

A further test has as its target T7, ETV3L (Homo sapiens, UniProt Q6ZN32 1-361).
T7 sequence: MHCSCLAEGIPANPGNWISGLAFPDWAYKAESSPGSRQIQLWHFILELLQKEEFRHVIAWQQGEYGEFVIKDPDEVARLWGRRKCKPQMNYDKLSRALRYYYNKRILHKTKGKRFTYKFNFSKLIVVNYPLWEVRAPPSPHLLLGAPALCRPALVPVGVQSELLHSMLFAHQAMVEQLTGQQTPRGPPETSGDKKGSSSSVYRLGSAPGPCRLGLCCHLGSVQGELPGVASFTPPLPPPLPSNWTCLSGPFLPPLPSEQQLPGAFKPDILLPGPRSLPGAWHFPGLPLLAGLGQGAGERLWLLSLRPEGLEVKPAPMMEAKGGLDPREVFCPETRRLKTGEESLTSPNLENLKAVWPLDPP
The following applies: protein: recombinant; tags: N-terminal GST; dsDNA, one strand shown. The procedure, abridged:
as §1

The next test has as its target T8, ETS2 (Homo sapiens, UniProt P15036 1-469).
T8 sequence: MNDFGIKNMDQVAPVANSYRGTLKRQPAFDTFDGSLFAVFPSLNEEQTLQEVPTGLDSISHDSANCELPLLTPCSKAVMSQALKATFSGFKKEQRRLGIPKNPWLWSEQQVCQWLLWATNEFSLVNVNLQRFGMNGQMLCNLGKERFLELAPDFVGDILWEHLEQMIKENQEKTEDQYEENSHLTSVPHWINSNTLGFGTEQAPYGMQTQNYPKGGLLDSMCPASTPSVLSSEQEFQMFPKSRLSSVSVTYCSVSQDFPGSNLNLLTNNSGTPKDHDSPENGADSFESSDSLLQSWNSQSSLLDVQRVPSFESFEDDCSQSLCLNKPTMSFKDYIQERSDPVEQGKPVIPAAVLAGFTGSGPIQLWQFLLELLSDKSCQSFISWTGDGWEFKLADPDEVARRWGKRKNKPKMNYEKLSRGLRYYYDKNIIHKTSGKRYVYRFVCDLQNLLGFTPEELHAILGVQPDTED
The following applies: protein: recombinant; tags: N-terminal GST; dsDNA, one strand shown. The procedure, abridged:
as §1

The next test deals with T9, SPDEF (Homo sapiens, UniProt O95238 1-335).
T9 sequence: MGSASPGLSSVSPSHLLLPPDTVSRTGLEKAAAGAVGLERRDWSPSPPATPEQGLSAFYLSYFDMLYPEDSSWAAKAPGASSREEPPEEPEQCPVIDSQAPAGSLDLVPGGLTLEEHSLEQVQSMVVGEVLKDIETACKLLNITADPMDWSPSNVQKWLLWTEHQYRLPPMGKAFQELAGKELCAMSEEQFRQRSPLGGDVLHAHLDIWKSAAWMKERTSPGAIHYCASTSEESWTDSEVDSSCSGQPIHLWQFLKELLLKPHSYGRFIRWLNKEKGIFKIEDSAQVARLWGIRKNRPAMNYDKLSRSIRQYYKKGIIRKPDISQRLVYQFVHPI
The following applies: protein: recombinant; tags: N-terminal GST; dsDNA, one strand shown. The procedure, abridged: as §1

A further test addresses T10, ETV7 (Homo sapiens, UniProt Q9Y603 1-341).
T10 sequence: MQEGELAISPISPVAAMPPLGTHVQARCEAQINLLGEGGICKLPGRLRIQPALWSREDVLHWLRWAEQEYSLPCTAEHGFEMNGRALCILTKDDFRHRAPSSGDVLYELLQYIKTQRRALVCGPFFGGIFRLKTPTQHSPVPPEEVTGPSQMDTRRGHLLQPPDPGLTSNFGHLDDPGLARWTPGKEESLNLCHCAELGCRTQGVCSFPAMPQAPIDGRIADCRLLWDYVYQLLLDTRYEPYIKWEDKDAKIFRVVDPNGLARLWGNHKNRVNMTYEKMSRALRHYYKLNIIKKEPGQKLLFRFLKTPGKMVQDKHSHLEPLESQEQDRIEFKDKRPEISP
The following applies: protein: recombinant; tags: N-terminal GST; dsDNA, one strand shown. The procedure, abridged: as §1

Another test has as its target T11, ELF5 (Homo sapiens, UniProt Q9UKW6-2 1-255).
T11 sequence: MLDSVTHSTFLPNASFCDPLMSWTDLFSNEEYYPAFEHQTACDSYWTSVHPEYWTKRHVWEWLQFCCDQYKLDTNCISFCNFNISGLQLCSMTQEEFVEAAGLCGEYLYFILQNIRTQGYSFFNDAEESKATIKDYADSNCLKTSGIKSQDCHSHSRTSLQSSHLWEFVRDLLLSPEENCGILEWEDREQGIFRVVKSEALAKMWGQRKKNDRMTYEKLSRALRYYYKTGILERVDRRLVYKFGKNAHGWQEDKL
The following applies: protein: recombinant; tags: N-terminal GST; dsDNA, one strand shown. In short, it runs like this: as §1

The next test deals with T12, ETV3 (Homo sapiens, UniProt P41162-2 1-143).
T12 sequence: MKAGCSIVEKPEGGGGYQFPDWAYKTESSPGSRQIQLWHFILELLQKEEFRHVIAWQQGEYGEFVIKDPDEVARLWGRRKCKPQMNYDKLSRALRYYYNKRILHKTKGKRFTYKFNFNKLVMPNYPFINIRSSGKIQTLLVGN
The following applies: protein: recombinant; tags: N-terminal GST; dsDNA, one strand shown. In short, it runs like this:
as §1

The target in the next test is ETV6 (Homo sapiens, UniProt P41212 1-452). The following applies: protein: recombinant; tags: N-terminal GST; dsDNA, one strand shown. The procedure, abridged: as §1
Chain of ETV6 (P41212 whole entry): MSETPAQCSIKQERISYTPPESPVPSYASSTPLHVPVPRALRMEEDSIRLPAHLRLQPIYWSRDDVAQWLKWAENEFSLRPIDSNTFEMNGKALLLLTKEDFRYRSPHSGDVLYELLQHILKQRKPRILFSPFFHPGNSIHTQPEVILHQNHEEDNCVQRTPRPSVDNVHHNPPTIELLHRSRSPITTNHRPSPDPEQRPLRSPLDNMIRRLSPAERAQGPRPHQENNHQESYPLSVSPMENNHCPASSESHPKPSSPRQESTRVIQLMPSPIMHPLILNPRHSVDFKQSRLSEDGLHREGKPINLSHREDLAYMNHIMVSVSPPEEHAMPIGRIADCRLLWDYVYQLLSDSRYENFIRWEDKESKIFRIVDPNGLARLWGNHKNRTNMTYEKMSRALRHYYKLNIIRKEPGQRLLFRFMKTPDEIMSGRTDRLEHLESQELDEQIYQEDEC

Chain of HSF1 (Q00613 whole entry): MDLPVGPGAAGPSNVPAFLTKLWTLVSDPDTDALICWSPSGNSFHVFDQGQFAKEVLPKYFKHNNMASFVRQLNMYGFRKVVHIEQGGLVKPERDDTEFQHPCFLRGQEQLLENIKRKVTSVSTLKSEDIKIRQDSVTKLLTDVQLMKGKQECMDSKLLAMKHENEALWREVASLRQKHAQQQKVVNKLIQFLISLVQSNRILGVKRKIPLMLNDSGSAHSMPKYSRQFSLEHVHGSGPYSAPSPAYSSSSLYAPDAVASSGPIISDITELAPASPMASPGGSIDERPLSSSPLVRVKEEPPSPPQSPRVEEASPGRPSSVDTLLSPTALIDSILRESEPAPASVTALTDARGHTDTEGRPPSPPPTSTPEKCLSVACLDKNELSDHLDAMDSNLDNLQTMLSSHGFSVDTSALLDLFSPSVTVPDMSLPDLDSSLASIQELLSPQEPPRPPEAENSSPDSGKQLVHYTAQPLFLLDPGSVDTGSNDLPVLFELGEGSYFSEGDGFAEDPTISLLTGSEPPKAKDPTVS
Chain of CRX (O43186 whole entry): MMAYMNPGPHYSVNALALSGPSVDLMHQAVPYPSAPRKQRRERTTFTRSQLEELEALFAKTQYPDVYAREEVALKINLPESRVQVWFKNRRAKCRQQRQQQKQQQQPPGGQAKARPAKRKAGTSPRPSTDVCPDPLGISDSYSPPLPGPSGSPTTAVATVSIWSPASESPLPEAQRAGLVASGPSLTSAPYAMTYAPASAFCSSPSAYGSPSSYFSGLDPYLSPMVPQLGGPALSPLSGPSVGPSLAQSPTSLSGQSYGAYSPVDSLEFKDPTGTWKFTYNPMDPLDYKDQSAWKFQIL
Chain of ETV1 (P50549 whole entry): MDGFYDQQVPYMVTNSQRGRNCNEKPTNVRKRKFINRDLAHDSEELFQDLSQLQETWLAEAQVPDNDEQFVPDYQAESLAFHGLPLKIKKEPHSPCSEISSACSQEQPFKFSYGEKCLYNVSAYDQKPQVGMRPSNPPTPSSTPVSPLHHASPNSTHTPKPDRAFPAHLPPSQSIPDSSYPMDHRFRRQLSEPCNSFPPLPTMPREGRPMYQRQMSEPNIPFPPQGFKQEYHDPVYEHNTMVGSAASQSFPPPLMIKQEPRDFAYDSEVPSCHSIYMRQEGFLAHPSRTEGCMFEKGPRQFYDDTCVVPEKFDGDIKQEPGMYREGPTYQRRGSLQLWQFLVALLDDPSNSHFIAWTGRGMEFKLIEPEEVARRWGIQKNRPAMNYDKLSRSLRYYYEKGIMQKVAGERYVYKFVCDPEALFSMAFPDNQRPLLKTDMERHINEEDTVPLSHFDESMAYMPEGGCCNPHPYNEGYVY
Chain of ELF4 (Q99607 whole entry): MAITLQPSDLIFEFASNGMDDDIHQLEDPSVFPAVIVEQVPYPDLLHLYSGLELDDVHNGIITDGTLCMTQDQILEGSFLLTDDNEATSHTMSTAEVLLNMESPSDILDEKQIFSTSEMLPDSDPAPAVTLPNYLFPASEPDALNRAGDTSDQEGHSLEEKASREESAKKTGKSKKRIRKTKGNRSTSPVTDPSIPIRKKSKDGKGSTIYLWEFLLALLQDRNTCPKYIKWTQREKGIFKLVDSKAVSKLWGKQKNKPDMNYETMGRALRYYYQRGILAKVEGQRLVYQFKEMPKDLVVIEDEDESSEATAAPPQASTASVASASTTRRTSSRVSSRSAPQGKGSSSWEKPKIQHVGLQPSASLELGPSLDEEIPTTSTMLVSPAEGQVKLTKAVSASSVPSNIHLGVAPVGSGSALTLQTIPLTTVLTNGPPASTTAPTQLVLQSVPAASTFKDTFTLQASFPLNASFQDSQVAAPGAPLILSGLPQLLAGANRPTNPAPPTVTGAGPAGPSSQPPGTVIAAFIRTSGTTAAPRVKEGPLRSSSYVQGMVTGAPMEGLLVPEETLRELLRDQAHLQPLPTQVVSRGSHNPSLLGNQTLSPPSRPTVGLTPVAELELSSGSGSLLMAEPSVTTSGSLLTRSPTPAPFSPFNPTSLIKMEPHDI
Chain of ETV5 (P41161 whole entry): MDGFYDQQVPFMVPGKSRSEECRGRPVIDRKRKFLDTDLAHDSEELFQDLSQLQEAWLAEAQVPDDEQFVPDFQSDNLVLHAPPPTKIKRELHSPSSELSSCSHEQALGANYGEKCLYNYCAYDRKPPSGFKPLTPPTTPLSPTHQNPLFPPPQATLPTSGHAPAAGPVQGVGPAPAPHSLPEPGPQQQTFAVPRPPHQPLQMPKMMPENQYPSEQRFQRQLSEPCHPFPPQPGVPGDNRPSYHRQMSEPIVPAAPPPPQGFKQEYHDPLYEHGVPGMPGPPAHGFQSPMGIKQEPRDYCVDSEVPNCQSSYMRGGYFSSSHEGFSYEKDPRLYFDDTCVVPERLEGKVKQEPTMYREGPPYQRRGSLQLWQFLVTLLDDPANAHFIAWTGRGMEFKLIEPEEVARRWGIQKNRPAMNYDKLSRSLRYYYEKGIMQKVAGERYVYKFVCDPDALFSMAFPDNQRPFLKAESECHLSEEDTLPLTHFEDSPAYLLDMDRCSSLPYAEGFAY

AAAGTA: the binding signal is 1.11 fold enrichment (6-mer frequency, TF over GST control) in the test with FEV; 1.09 fold enrichment (6-mer frequency, TF over GST control) in the test with ETV5; 1.29 fold enrichment (6-mer frequency, TF over GST control) with HSF1; 1.04 fold enrichment (6-mer frequency, TF over GST control) with SPIC; 1.17 fold enrichment (6-mer frequency, TF over GST control) with ELF4; 1.13 fold enrichment (6-mer frequency, TF over GST control) in the test with ELK4. In addition, the binding signal with ETV2 is 1.11 fold enrichment (6-mer frequency, TF over GST control); in the test with ELF3, 1.11 fold enrichment (6-mer frequency, TF over GST control); in the test with CRX, 1.35 fold enrichment (6-mer frequency, TF over GST control); with ETV1, 1.18 fold enrichment (6-mer frequency, TF over GST control); in the test with ERF, 1.11 fold enrichment (6-mer frequency, TF over GST control); in the test with ETV3L, 1.18 fold enrichment (6-mer frequency, TF over GST control). For the same sequence, the binding signal in the test with ETS2 was 1.17 fold enrichment (6-mer frequency, TF over GST control); with SPDEF, 1.13 fold enrichment (6-mer frequency, TF over GST control); with ETV7 it was 1.21 fold enrichment (6-mer frequency, TF over GST control); with ELF5, 1.18 fold enrichment (6-mer frequency, TF over GST control); with ETV3, 1.14 fold enrichment (6-mer frequency, TF over GST control); with ETV6, 1.15 fold enrichment (6-mer frequency, TF over GST control).
